# Screening data (PubChem)
# An excerpt weighted towards active compounds, which were near 21% of everything screened.
# ClpP mod: qHTS Assay for Activators of ClpP | purified B. subtilis ClpP, FRET peptide cleavage, 20 min | Potency, µM (top dose mostly 57.5 µM), inactives show top-dose activity change, negative = active | ATP-dependent Clp protease proteolytic subunit (Bacillus subtilis (strain 168)), P80244 | hit rate 1.9% among 340,000; active means well fitted falling curve with a large enough effect; inconclusive means small, poorly fitted or top-dose-only effect; inactive means no such curve, though single readings can be large or run the other way; further: potency means the concentration at half of the fitted maximal effect; the source files actives as falling curves though it sought activators and does not explain the sign; nearly all actives have a fitted effect of over 65% in size
# Target sequence (P80244 whole entry, looked up): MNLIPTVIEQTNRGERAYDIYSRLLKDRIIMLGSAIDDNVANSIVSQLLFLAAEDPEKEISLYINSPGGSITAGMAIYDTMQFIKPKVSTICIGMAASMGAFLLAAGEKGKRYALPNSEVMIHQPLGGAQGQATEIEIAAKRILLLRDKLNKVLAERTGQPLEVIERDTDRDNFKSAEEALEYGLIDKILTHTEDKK
#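 ClpP 10 microg/mL final, pH 8 Tris/KCl buffer with BSA, glycerol, Tween-20; compound pinned in; FRET-FV substrate; RT 20 min; Ex320/Em430; ΔFRET vs ADEP 5.8 microM, DMSO, no enzyme.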
# DRD3 antagonist: qHTS of D3 Dopamine Receptor Antagonist: qHTS. max response, negative = inhibition, %. D(3) dopamine receptor (Homo sapiens), P35462. D3R cells, DiscoveRx beta-arrestin luminescence, antagonist mode; active compounds read low. AID 652054, 2013. hit rate 2.5% among 360,000; in the data active means max response below about -50%; inconclusive means no clear call, values can overlap the other calls; further: on the % scale 0 is the no-effect control and ±100 the full control effect
# Target sequence (P35462 whole entry, looked up): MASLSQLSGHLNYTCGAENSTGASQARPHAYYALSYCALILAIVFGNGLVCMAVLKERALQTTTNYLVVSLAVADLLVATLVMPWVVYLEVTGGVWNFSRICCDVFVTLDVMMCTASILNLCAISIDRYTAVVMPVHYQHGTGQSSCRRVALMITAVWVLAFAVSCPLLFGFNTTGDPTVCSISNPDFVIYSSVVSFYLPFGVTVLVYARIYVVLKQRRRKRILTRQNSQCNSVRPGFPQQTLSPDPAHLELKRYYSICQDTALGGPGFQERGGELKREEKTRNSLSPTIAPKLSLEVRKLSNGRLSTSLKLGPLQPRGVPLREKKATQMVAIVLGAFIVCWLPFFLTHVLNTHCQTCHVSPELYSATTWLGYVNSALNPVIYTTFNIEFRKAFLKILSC
#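 Cells expressing the human receptor were seeded at 1500 cells/well, incubated overnight at 37 degrees C in 5% CO2, then exposed to library compounds with dopamine controls for 90 minutes at 37 degrees C before luminescent detection.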
# IL1B secr inh: qHTS for Inhibitors of Inflammasome Signaling: IL-1-beta AlphaLISA Primary Screen | THP-1 LPS/ATP IL-1B secretion, AlphaLISA, 16 h; active compounds read low | activity change, % at 57.5 µM | hit rate 4.7% among 360,000 | AID 743279, 2014; in the data active means activity change below about -50%; inconclusive means mostly about -30% to -49%; further: on the % scale 0 is the no-effect control and ±100 the full control effect
#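 THP-1 cells pretreated 1 hr with compounds (up to 57.5 uM final), then stimulated with LPS (250 ng/mL final) plus ATP (1.25 mM final); secreted IL-1B measured by AlphaLISA after 16 hr, decreased signal indicating inhibition.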
# TDP1 cell CPT: qHTS for Inhibitors of human tyrosyl-DNA phosphodiesterase 1 (TDP1): qHTS in cells in presence of CPT | chicken DT40 Tdp1-/-;hTDP1 cells + 20 nM CPT, ATP luminescence, 48 h | Potency, µM (series often up to 46.2 µM), inactives show at the highest dose activity change, negative = growth inhibition, hits mostly inhibitors | hit rate 12% among 420,000; further: potency means the concentration at half of the fitted maximal effect; on the % scale 0 is the no-effect control and ±100 the full control effect; nearly all actives have a fitted effect of over 55% in size
#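 Cell growth measured by CellTiter-Glo luminescence after a minimum 48 h, 37 C compound exposure with 20 nM CPT in Tdp1-knockout DT40 cells stably expressing hTDP1, seeded 400/well; qHTS titration format.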
# D3 ag: qHTS of D3 Dopamine Receptor Agonist: qHTS. D(3) dopamine receptor (Homo sapiens), P35462. D3R DiscoveRx beta-arrestin cells, luminescence, 90 min. max activation, %. hit rate 0.58% among 410,000; in the data active means max activation above about 30%; further: 0% is about no effect
#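 Cells at 1500/well, incubated overnight, then treated with pinned compounds (dopamine as control) for 90 min at 37 degrees C. DiscoveRx reagent added for 30 - 60 minutes at room temperature; luminescence read.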
# TDP1 cell noCPT: qHTS for Inhibitors of human tyrosyl-DNA phosphodiesterase 1 (TDP1): qHTS in cells in absence of CPT. DT40 Tdp1-/- hTDP1 cells, no CPT, ATP luminescence, 48 h. Potency, µM (doses to about 46.2 µM), inactives show top-dose activity change, negative = growth inhibition, usual class: inhibitors. hit rate 15% among 420,000. AID 686978, 2013; further: potency means the concentration at half of the fitted maximal effect; on the % scale 0 is the no-effect control and ±100 the full control effect; nearly all actives have a fitted effect of over 55% in size
#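 A cellular qHTS used chicken DT40 cells lacking endogenous Tdp1 but carrying stably transfected human TDP1. Compounds were applied without camptothecin, and cell growth kinetics were judged by ATP-dependent luminescence after ≥48 hr.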
# * marks the source's active call; other numbers are inactive results; ? = inconclusive; · = no result shown. Unless noted, the call rests on the fitted dose curve; in most records, active means well fitted inhibition curve with a large enough effect; inconclusive means small, poorly fitted or top-dose-only effect; inactive means flat fitted curve, though single readings scatter.
SMILES,ClpP mod,DRD3 antagonist,IL1B secr inh,TDP1 cell CPT,D3 ag,TDP1 cell noCPT
CCN(CC)CCNc1ncnc2c1sc1nc(N3CCCC3)c3c(c12)CC(C)(C)OC3,·,4,-75*,?,-11,?
CCn1cc(S(=O)(=O)c2cc(C)cc(C)c2)c(=O)c2cc(F)c(N3CCCCC3)cc21,?,·,·,?,-3,21µM*
CC1(Cc2ccccc2Cl)C(=O)Nc2c(Cl)cccc21 (configuration not stated),-1%,0,-25,29µM*,-15,?
CC(C)c1ccc(NC(=O)c2cn(C3CCCC3)c(=O)c3c2c2ccccc2n3C)cc1,13%,·,·,-26%,3,-27%
COc1cc2c(cc1OC)[C@@H]1Cc3cc4c(cc3[C@H](C2)N1C)OCO4,-1%,16,-1,4%,2,-19%
COc1ccc(C(CNC(=O)c2ccc(S(=O)(=O)N(C)C)cc2)N2CCCC2)cc1 (configuration not stated),-4%,-8,-5,-21%,-12,-21%
NC(=O)CSc1oc(-c2ccc(F)cc2)nc1S(=O)(=O)c1ccccc1,1%,-6,-3,-9%,2,-15%
COc1cccc(NC(=O)Nc2cccc(-c3cn4cccnc4n3)c2)c1,-19%,·,·,·,0,·
CCCn1c(N)c(N(CCOC)C(=O)c2c(CC)noc2C)c(=O)[nH]c1=O,-3%,11,7,7%,4,-10%
COc1ccc(S(=O)(=O)N2CCC(C(=O)Nc3ccccc3N3CCCCC3)CC2)cc1OC,-3%,-6,0,?,0,?
COc1ccc(/C=C/C(=O)Nc2cccc(S(=O)(=O)NC3=NCCCCC3)c2)cc1,-6%,-16,0,?,6,23µM*
CCOC(=O)c1cccc(NC(=O)C2CCN(S(=O)(=O)c3c(C)noc3/C=C/c3ccc(C)cc3)CC2)c1,?,·,·,21µM*,3,12µM*
COc1cc(C(=O)Nc2ccc(C(F)(F)F)cc2)ccc1OCC(=O)N1CCOCC1,·,2,-6,-29%,-5,?
O=C1CCC/C(=N\NC(=O)COc2ccc(Cl)cc2)C1,·,2,16,-16%,9,-15%
Cc1ccc(NC(=O)C(C)OC(=O)c2ccc(Cl)nc2)cc1S(=O)(=O)N1CCOCC1 (configuration not stated),28µM*,-1,12,-19%,-4,-19%
Cc1ccc(OCCn2cc(/C(N)=N/O)c3ccccc32)cc1C,-6%,9,0,-22%,-3,?
Cc1ccc(NC2(C#N)CCCC2)cc1,·,-26,16,7%,0,7%
O=[N+]([O-])c1ccccc1N=Nc1ccc(O)cc1O,1%,-10,-2,?,-5,26µM*
Cc1ccc(S(=O)(=O)NCC(=O)OCC(=O)NCc2cccs2)cc1,·,17,-5,-1%,5,-11%
COc1ccc(-c2csc(C(C)(O)c3ccc(F)c(F)c3)n2)cc1OC (configuration not stated),1%,0,0,18µM*,0,?
O=C(C1CCCN(S(=O)(=O)c2cccc3nsnc23)C1)N1CCc2ccccc21 (configuration not stated),0%,-12,0,?,-2,23µM*
O=C(Nc1ccc2nn(-c3ccccc3)nc2c1)c1ccc2c(c1)OCO2,17%,34,-12,16µM*,17,21µM*
O=C(CCSc1ccccc1)NNC(=O)c1ccccc1F,·,12,41,0%,-3,-21%
CC1(C)Cc2c(sc(NC(=O)COc3ccc(Cl)cc3)c2C(N)=O)C(C)(C)N1,1%,7,-16,?,-4,-1%
COc1cccc(/C=C(\C#N)c2nc3ccccc3[nH]2)c1OCC(=O)O,-5%,-12,6,-3%,0,11%
SMILES,ClpP mod,DRD3 antagonist,IL1B secr inh,TDP1 cell CPT,D3 ag,TDP1 cell noCPT
COc1ccccc1Nc1nc(-c2sc(NC(=O)c3ccco3)nc2C)cs1,-2%,-6,-12,16µM*,0,15µM*
CCN(CC)CCCNc1cc(C)nc2cc(-c3cccs3)nn12,·,0,-101*,18%,-11,-4%
Cc1cccc(N=C2NN=C(c3ccc4c(c3)OCCO4)CS2)c1,-4%,-12,-3,-8%,10,-12%
O=C(/C=C/c1ccccc1)Nc1cc(-c2nc3ccccc3o2)ccc1Cl,-1%,·,·,?,-10,-25%
COCCN1CCN(c2cc(-c3ccccc3)nc3cc(-c4cccc(F)c4)nn23)CC1,25µM*,23,-79*,8.2µM*,15,9.2µM*
COc1ccc(/C=C2/C(=O)ON=C2C)cc1Br,0%,-2,-88*,?,7,?
Cc1cc2ccccc2c(=O)n1CC(=O)NCc1ccco1,?,1,0,-8%,-4,6%
CCN(CC)S(=O)(=O)c1cc(-c2nnc(-c3ccc(Br)cc3)o2)ccc1Cl,?,9,?,12µM*,-11,18µM*
CCn1cc(C(=O)NCc2ccccn2)c(=O)c2cc(F)c(N3CCN(C)CC3)cc21,?,3,2,0%,1,-6%
Cc1cccc(NC(=O)CN2CCN(C(=O)CN3C(=O)NC4(CCCCC4C)C3=O)CC2)c1C (configuration not stated),0%,52,2,?,-3,-27%
